Bioassay records (PubChem BioAssay)
HT1080NT lethal: kills 2HG-producing HT-1080-NT fibrosarcoma cells | 1.6% of 360,000 active | Potency, µM (doses to about 46.1 µM), for the others: at the highest dose activity, negative = less viability, usual class: cytotoxic | HT-1080-NT fibrosarcoma viability, CellTiter-Glo ATP luminescence, 48 h;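 further: NT is the 2HG producing partner of a matched IDH1 knockdown line; 0% = DMSO-treated cells and -100% = media-only wells without cells; nearly all actives have a fitted effect of over 55% in size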
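HT-1080-NT fibrosarcoma cells (2HG-overproducing), 750 cells/well in RPMI with 5% FBS, dosed after 2 h and incubated 48 h at 37C. CellTiter-Glo luminescence normalized to DMSO and no-cell wells; concentration-response curves fitted and classed.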
DT40 TDP1 CPT: growth inhibition of DT40 Tdp1-/-;hTDP1 cells with camptothecin (screen for TDP1 inhibitors). chicken DT40 Tdp1-/-;hTDP1 cells + 20 nM CPT, ATP luminescence, 48 h. Potency, µM (highest dose often 46.2 µM), for the others: at the top dose activity change, negative = growth inhibition, hits mostly inhibitors. 12% of 420,000 active. AID 686979; further: nearly all actives have a fitted effect of over 55% in size
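Cell growth measured by CellTiter-Glo luminescence after a minimum 48 h, 37 C compound exposure with 20 nM CPT in Tdp1-knockout DT40 cells stably expressing hTDP1, seeded 400/well; qHTS titration format.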
KB-V1 MDR tox: kills drug-selected multidrug resistant KB-V1 cells | KB-V1 MDR cells viability, CellTiter-Glo, 72 h | 3.4% of 400,000 active | Potency, µM (titrated, usually from 46.1 µM), hits mostly cytotoxic; further: nearly all actives have a fitted effect of over 60% in size
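KB-V1 cells (P-gp-expressing MDR subline of KB-3-1) in phenol-red-free DMEM with 10% FBS were exposed to library compounds over a concentration series for 72 h at 37 degrees C. Viability read by CellTiter-Glo luminescence; concentration-effect curves fitted after normalization.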
HT1080 IDH1KD tx: HT-1080 IDH1 knockdown cell toxicity (counter line); HT-1080 IDH1 knockdown viability, ATP luminescence, 48 h; Potency, µM (top dose mostly 46.1 µM), for inactives: at the top dose activity, negative = toxicity, actives largely listed as cytotoxic; 2% of 360,000 active;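 further: 0% = DMSO wells and -100% = cell-free medium wells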
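Cytotoxicity counter-line: IDH1KD HT-1080, 48 h, CellTiter-Glo. Curves classed by r2, magnitude and activity.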
KB-3-1 tox: kills parental KB-3-1 adenocarcinoma cells; KB-3-1 viability, CellTiter-Glo ATP luminescence, 72 h; Potency, µM (doses to about 46.1 µM), hits mostly cytotoxic; 1.4% of 400,000 active; AID 1347075; further: nearly all actives have a fitted effect of over 60% in size
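Here the drug-naive KB-3-1 line serves as comparator for MDR sub-line selectivity; cells received compound titrations, 72 h at 37 °C, then CellTiter-Glo readout.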
TDP1 cell noCPT: qHTS for Inhibitors of human tyrosyl-DNA phosphodiesterase 1 (TDP1): qHTS in cells in absence of CPT | DT40 Tdp1-/- hTDP1 cells, no CPT, ATP luminescence, 48 h | Potency, µM (highest dose often 46.2 µM), for the others: at the highest dose activity change, negative = growth inhibition, most hits filed as inhibitors | 15% of 420,000 active; further: nearly all actives have a fitted effect of over 55% in size
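Seeded 400 DT40-hTDP1 cells/well (vehicle DMSO, no 20 nM CPT); pinned compounds; ≥48 hr at 37 °C; CellTiter-Glo luminescence as viability measure.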
* marks the source's active call; other numbers are inactive results; i = inactive; ? = inconclusive; . = not tested or not shown; [ ] = another dose, or the depositor's remark. Hits are enriched below; roughly 19% of the tested compounds scored in any of these assays. The call rests on the fitted dose curve; in most records, active means well fitted curve in the direction sought with a large enough effect; inconclusive means small, poorly fitted or top-dose-only effect, or another doubt; inactive means no such curve, though single readings can be large; an effect the other way counts as inactive or inconclusive. Unless noted, on the % scale 0 is the no-effect control and ±100 the full control effect; potency means the concentration at half of the fitted maximal effect.

SMILES	HT1080NT lethal	DT40 TDP1 CPT	KB-V1 MDR tox	HT1080 IDH1KD tx	KB-3-1 tox	TDP1 cell noCPT
Cc1ccnc(NC(c2ccccc2F)c2ccc3cccnc3c2O)c1 (stereo not given)	.	.	i	.	?	.
COc1ccc(/C=N/NC(=O)c2nn(C)cc2Br)cc1CSCc1ccco1	1%	?	.	2%	.	?
CCc1ccc2occ(CC(=O)Nc3c(C(=O)c4ccccc4)oc4ccccc34)c2c1	.	-26%	i	.	i	?
C=CCN1CC[C@@H](O)C(=C)S1(=O)=O	.	-10%	i	.	i	-14%
Cc1ccccc1-c1nc(CS(=O)(=O)CC(=O)NCC(C)c2ccccc2)c(C)o1 (stereo not given)	.	?	?	.	i	16µM*
Cc1cccc(-c2cccc(NC(=O)C3CCCN(C(=O)c4csc(C)n4)C3)c2)c1 (stereo not given)	-29%	1.5µM*	i	?	i	1.3µM*
Clc1ccc(-c2c[n+](Cc3ccc(Cl)cc3Cl)c3n2CCCCC3)cc1	8.2µM*	1.2µM*	i	16µM*	?	1.2µM*
COc1ccccc1C=C1CCc2ccccc2C1=O	?	?	i	?	i	?
CCOc1ccc(-c2c(C(=O)N/N=C/c3ccc(C)s3)nnn2-c2nonc2N)cc1	-8%	?	i	-5%	i	?
COC(C[C@@H]1O[C@@H]1[C@H](O)[C@H](C)OCc1ccccc1)OC	0%	-7%	i	7%	i	-2%
CSc1ncccc1C(=O)NCCN1Cc2ccccc2OC(c2ccccc2F)C1 (stereo not given)	.	12%[9.04 µM]	.	.	.	?
FC(F)(F)c1cccc(Cc2noc(CN(Cc3ccccn3)CC3CCCO3)n2)c1 (stereo not given)	2%	21µM*	i	6%	i	21µM*
CN1CCN(CC(O)COc2ccc(C34CC5CC(CC(C5)C3)C4)cc2)CC1 (stereo not given)	18µM*	?	?	15µM*	?	13µM*
Cc1c(Cl)cccc1Nc1nn2c(=O)c3ccc(C(=O)NCCc4ccccc4)cc3nc2s1	.	8.2µM*	i	.	i	5.2µM*
Cc1cc2cc(CN(Cc3ccco3)C(=S)NCC3CCCO3)c(=O)[nH]c2cc1C (stereo not given)	2%	?	9.2µM*	10%	i	21µM*
CN(C)c1ccc(-c2ccnc3c2CC(C)(C(=O)Nc2ccc(Cl)cc2)O3)cc1 (stereo not given)	20%	?	i	0%	i	?
Cc1cc(-n2c(SCc3ccccc3F)nc3[nH]ncc3c2=O)ccc1Cl	.	?	.	.	.	16µM*
CCOc1cc(CNC(CC)CO)ccc1OCC(=O)Nc1cccc(C(F)(F)F)c1 (stereo not given)	-17%	?	i	-1%	i	26µM*
COc1ccccc1S(=O)(=O)Cc1ccc(C(=O)N2CCOCC2)o1	0%	-2%	i	0%	i	-14%
Cc1ccc(-n2c(Cc3cccn3C)nnc2SCC(=O)NCc2ccc3c(c2)OCO3)cc1	7%	-20%	15µM*	-2%	?	-25%
O=C1[C@H]2[C@@H](C3CC3)N3C(=O)CN(Cc4ccccn4)C(=O)[C@@]3(Cc3ccccc3)[C@H]2C(=O)N1c1ccccc1	5%	1%	?	-1%	i	4%
COC(=O)CN1C(=O)S/C(=C/c2ccc(N3CCCCC3)o2)C1=O	1%	?	i	7%	i	?
O=C(Cc1cn(-c2ccccc2)nc1-c1ccccc1)N1CCCCC1	?	?	?	-17%	i	?
Cc1nc2ccccc2n1S(=O)(=O)c1cc(C(=O)O)ccc1Cl	10%	4%	i	4%	i	8%
Cc1ccc(NC(=O)CN(C)C(=O)C(c2ccccc2)c2ccccc2)cc1	0%	?	.	-4%	.	?
SMILES	HT1080NT lethal	DT40 TDP1 CPT	KB-V1 MDR tox	HT1080 IDH1KD tx	KB-3-1 tox	TDP1 cell noCPT
O=C(Nc1ccc(Oc2ccccc2)cc1)c1csc(COCCO)n1	?	?	i	?	i	?
N#CCC(=O)Nc1ccc(C(=O)NCc2cccc(Cl)c2)cc1	11%	-6%	i	3%	i	2%
COc1ccccc1NC(=O)CC1CCCC1	16%	1%	i	-1%	i	-2%
CCCCCCN1C[C@@H](n2cc(-c3ccc(F)cc3)nn2)[C@H](O)C[C@@H]1c1ccccc1	0%	?	i	-3%	i	13µM*
COc1cc(C(=O)NC(C)C2CC3CCC2C3)cc(OC)c1OC (stereo not given)	6%	?	i	-3%	?	?
O=C(O)CCCN1C(=O)/C(=C/c2ccncc2)SC1=S	?	?	i	-18%	i	?
COc1cc(CNC(=O)c2nc(Cn3nc(C)c(Br)c3C)no2)cc(OC)c1	-24%	29µM*	i	-20%	i	?
CCOC(=O)C1=C(O)/C(=C\c2cc(C)n(-c3ccccc3F)c2C)N=C1C	1%	12µM*	i	-3%	i	23µM*
CC(=O)Nc1cc(NC(C)=O)cc(C(=O)NCC2(N3CCOCC3)CCCCC2)c1	5%	1%	?	-11%	i	3%
CC1(C(=O)Nc2cccc(OC(F)(F)F)c2)Cc2c(-c3cccc(C(N)=O)c3)ccnc2O1 (stereo not given)	?	?	i	?	i	21µM*
COc1ccc(C)cc1N(C(=O)COc1ccccc1)c1nc2ccccc2s1	2%	?	21µM*	-10%	i	?
Cc1cc2oc(=O)cc(CN3CCN(Cc4ccccc4)CC3)c2cc1O	-1%	8.2µM*	i	0%	i	7.3µM*
CC(=O)Nc1ccc(CN2C(=O)C(C)(C)ON=C2c2ccc(C(F)(F)F)cc2)cc1	23%	-1%	i	8%	i	-11%
CCc1ccc2c(c1)N(CC(C)CN(C)C)c1ccccc1S2 (stereo not given)	.	?	.	.	.	15µM*
COc1ccc(C2(C)NC(=O)N(CC(=O)c3cc(C)n(C4CC4)c3C)C2=O)cc1OC (stereo not given)	5%	18µM*	23µM*	2%	?	13µM*
N#Cc1nc(COc2cccc(Cl)c2)oc1N1CCN(c2ccccc2)CC1	3%	?	i	3%	i	?
